Results filed as inconclusive are left out. Calls of active or inactive are those of the source. Calls come from the whole dose curve; as a rule, active = well fitted inhibition curve with a large enough effect; inconclusive = small, poorly fitted or top-dose-only effect; inactive = flat fitted curve, though single readings scatter.
% is set by controls: 0 for no effect and ±100 for the full control effect; potency is the fitted concentration of half-maximal effect.

The first assay concerns CRL-7250. Description: Cytotoxic Profiling of Annotated Libraries Using Quantitative High-Throughput Screening (AID 1296008). Note: nearly all actives have a fitted effect of over 60% in size. The conditions noted are these: Five cell lines viability, CellTiter-Glo ATP luminescence, 48-72 h; max response: active compounds read low. In a few lines: (§1)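 Cells exposed to compounds for 48 or 72 hr at 37 degrees Celsius. Viability read as ATP-coupled luminescence with CellTiter-Glo after 10 min at room temperature.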
For the molecule `CC(C)=CCC/C(C)=C/CC/C(C)=C/CCC(=O)OC/C=C(\C)CCC=C(C)C`, the max response is -7.77% (inactive).
For `NC(=O)COCCN1CCN(C(c2ccccc2)c2ccc(Cl)cc2)CC1` (stereo not given), the max response was 0.918% (inactive).
As to `CO[C@@H]1[C@@H](O[C@@H]2O[C@H](C)[C@@H](O[C@H]3C[C@@](C)(O)[C@@H](O)[C@H](C)O3)[C@H](N(C)C)[C@H]2O)[C@@H](CC=O)C[C@@H](C)[C@@H](O[C@@H]2CC[C@H](N(C)C)[C@@H](C)O2)/C=C/C=C/C[C@@H](C)OC(=O)C[C@H]1OC(C)=O`, the molecule was classed as inactive.
`Nc1cc(C(F)(F)F)ccc1S`: the max response was -0.153% (inactive).
The same measure, in the same setting: with `C#CC(C)(CC)OC(=O)c1ccccc1C(=O)O` (stereo not given) the figure was -9.5% (inactive); with `COCCc1ccccn1`, -7.75% (inactive).
For `O=C(CCCCCCCCC#CI)Oc1ccccc1`, the max response is 1.88% (inactive).
Regarding `O=P(O)(O)OCC(O)CO` (stereo not given), the max response was -2.69% (inactive).
For the molecule `C[C@H]1NCc2cc(-c3ccc4c(=O)c(C(=O)O)cn(C5CC5)c4c3OC(F)F)ccc21`, the max response is -16.7% (inactive).
For the molecule `O=C1NC(c2ccccc2)(c2ccccc2)C(=O)N1COP(=O)(O)O`, the outcome was inactive.
As to `Cc1cnc(NS(=O)(=O)c2ccc(N)cc2)nc1`, the molecule was called inactive.
For `COc1ccccc1N1CCN(CC(O)COc2cc(OC)c(OC)c(OC)c2)CC1` (stereo not given), the outcome was inactive.
`COc1ccc(/C(C)=C/C(=O)O)c(OC)c1`: the max response is 0.36% (inactive).
For `O=C(O)[C@@H](O)[C@H](O)[C@H](O)[C@@H](O)C(=O)O`, the max response was -8.84% (inactive).
As to `C/C(=N\O)[C@@H](C)NCC(C)(C)CN[C@H](C)/C(C)=N/O`, the call was inactive.
Regarding `CN(C)CCN1CCN(c2cccc(Cl)c2)C1=O`, the max response was -6.51% (inactive).
As to `CC(C)(C)C(O)/C=C/c1ccc2c(c1)OCO2` (stereo not given), the molecule was called inactive.
On to `O=C1c2ccccc2CCc2ccccc21`, for which the max response was 2.21% (inactive).
As for `CC(=O)Nc1ccc(S(=O)(=O)Nc2cc(C)on2)cc1`, the max response is -2.31% (inactive).
For the molecule `Cc1cc(O)c2c(O)c3c(O)cccc3cc2c1`, the outcome was inactive.
Consider `CCCCCCCCCCCCCCCCCCNC(=O)OC1CCN(C(=O)OC[C@H](COC(=O)N(Cc2cccc[n+]2CC)C(=O)c2ccccc2OC)OC)CC1`, for which the Potency was 8.41 µM (active).
For the molecule `Cc1nc([N+](=O)[O-])cn1-c1ccc([N+](=O)[O-])cc1`, the max response is 1.02% (inactive).
Same read-out and setting: with `O=C(CCCl)NCc1ccccc1` the figure was -8.2% (inactive).
For `CO/N=C(\C(=O)O)c1csc(NC(=O)CCl)n1`, the molecule was classed as inactive.
On to `CCCCCCOC(=O)NC(=N)c1ccc(NCc2nc3cc(C(=O)N(CCC(=O)OCC)c4ccccn4)ccc3n2C)cc1`, for which the max response is 2.91% (inactive).
With `Cc1coc2ccccc2c1=O`, the max response is -0.524% (inactive).
With `CC(C)(C)C(=O)OCOC(=O)C1N2C(=O)CC2S(=O)(=O)C1(C)C` (stereo not given), the max response was -2.99% (inactive).
As to `Oc1ccccc1-c1nnco1`, the molecule was classed as inactive.
`Brc1ccc([C@H]2CN3CCSC3=N2)cc1`: the max response is -3.15% (inactive).
Regarding `Cc1c(F)cc2c(=O)c(C(=O)O)cn3c2c1CCC3C` (stereo not given), the max response was -2.94% (inactive).
As for `CC(=O)c1cc2ccccc2s1`, the max response was -0.976% (inactive).
As to `N#CC1(c2ccc(F)cc2)CCC(=O)CC1`, the max response is -2.26% (inactive).
Take `O=C(O)CCC(=O)OC[C@@H](NC(=O)C(Cl)Cl)[C@H](O)c1ccc([N+](=O)[O-])cc1`: the max response is -4.73% (inactive).
Still for that read-out and setting: with `CC(NC(CCc1ccccc1)C(=O)O)C(=O)N1C(=O)N(C)CC1C(=O)O` (stereo not given) the figure was 1.99% (inactive); with `CN1C(=O)c2ccccc2C1=O`, 3.83% (inactive).
Regarding `Cc1c(N)cccc1C(F)(F)F`, the outcome was inactive.
Consider `COC(=O)c1ccc(NC(C)=O)cc1OC`, for which the max response is -0.178% (inactive).
Same read-out and setting: the figure for `CCN1CCCC1CN` (stereo not given) is 3.84% (inactive); for `C=C(C)C(=O)OCC(O)CO` (stereo not given) it is 4.35% (inactive).
`OCCc1ccccc1`: the max response is 4.7% (inactive).

The subject of another assay is HEK293. The description is as above. The note with it: Five cell lines viability, CellTiter-Glo ATP luminescence, 48-72 h; max response: active compounds read low. In a few lines:
as §1
As to `CC(C)=CCC/C(C)=C/CC/C(C)=C/CCC(=O)OC/C=C(\C)CCC=C(C)C`, the max response was -2.81% (inactive).
Consider `NC(=O)COCCN1CCN(C(c2ccccc2)c2ccc(Cl)cc2)CC1` (stereo not given), for which the max response was 1.14% (inactive).
Turning to `CO[C@@H]1[C@@H](O[C@@H]2O[C@H](C)[C@@H](O[C@H]3C[C@@](C)(O)[C@@H](O)[C@H](C)O3)[C@H](N(C)C)[C@H]2O)[C@@H](CC=O)C[C@@H](C)[C@@H](O[C@@H]2CC[C@H](N(C)C)[C@@H](C)O2)/C=C/C=C/C[C@@H](C)OC(=O)C[C@H]1OC(C)=O`, the Potency was 8.41 µM (active).
As to `Nc1cc(C(F)(F)F)ccc1S`, the max response was -4.91% (inactive).
On to `C#CC(C)(CC)OC(=O)c1ccccc1C(=O)O` (stereo not given), for which the max response was 4.2% (inactive).
For `COCCc1ccccn1`, the max response was -0.362% (inactive).
As to `O=C(CCCCCCCCC#CI)Oc1ccccc1`, the molecule was called inactive.
Regarding `O=P(O)(O)OCC(O)CO` (stereo not given), the max response was -2.36% (inactive).
Consider `C[C@H]1NCc2cc(-c3ccc4c(=O)c(C(=O)O)cn(C5CC5)c4c3OC(F)F)ccc21`, for which the max response is -17.6% (inactive).
On to `O=C1NC(c2ccccc2)(c2ccccc2)C(=O)N1COP(=O)(O)O`, for which the call was inactive.
Regarding `Cc1cnc(NS(=O)(=O)c2ccc(N)cc2)nc1`, the max response was -11.8% (inactive).
As for `COc1ccccc1N1CCN(CC(O)COc2cc(OC)c(OC)c(OC)c2)CC1` (stereo not given), the max response was 2.4% (inactive).
`COc1ccc(/C(C)=C/C(=O)O)c(OC)c1`: the outcome was inactive.
Take `O=C(O)[C@@H](O)[C@H](O)[C@H](O)[C@@H](O)C(=O)O`: the max response is 3.38% (inactive).
The same measure, in the same setting: the figure for `C/C(=N\O)[C@@H](C)NCC(C)(C)CN[C@H](C)/C(C)=N/O` is -22.3% (inactive).
For `CN(C)CCN1CCN(c2cccc(Cl)c2)C1=O`, the result was inactive.
Turning to `CC(C)(C)C(O)/C=C/c1ccc2c(c1)OCO2` (stereo not given), the max response was 0.172% (inactive).
For `O=C1c2ccccc2CCc2ccccc21`, the max response is -2.77% (inactive).
In the case of `CC(=O)Nc1ccc(S(=O)(=O)Nc2cc(C)on2)cc1`, the max response is 4.22% (inactive).
As for `Cc1cc(O)c2c(O)c3c(O)cccc3cc2c1`, the max response was -2.16% (inactive).
For `CCCCCCCCCCCCCCCCCCNC(=O)OC1CCN(C(=O)OC[C@H](COC(=O)N(Cc2cccc[n+]2CC)C(=O)c2ccccc2OC)OC)CC1`, the Potency was 7.5 µM (active).
As to `Cc1nc([N+](=O)[O-])cn1-c1ccc([N+](=O)[O-])cc1`, the max response is 0.842% (inactive).
As to `O=C(CCCl)NCc1ccccc1`, the max response was -4.62% (inactive).
As for `CO/N=C(\C(=O)O)c1csc(NC(=O)CCl)n1`, the max response was -4.55% (inactive).
`CCCCCCOC(=O)NC(=N)c1ccc(NCc2nc3cc(C(=O)N(CCC(=O)OCC)c4ccccn4)ccc3n2C)cc1`: the Potency was 10.6 µM (active).
Take `Cc1coc2ccccc2c1=O`: the max response was 3.92% (inactive).
In the case of `CC(C)(C)C(=O)OCOC(=O)C1N2C(=O)CC2S(=O)(=O)C1(C)C` (stereo not given), the outcome was inactive.
Regarding `Oc1ccccc1-c1nnco1`, the molecule was called inactive.
As for `Brc1ccc([C@H]2CN3CCSC3=N2)cc1`, the max response was 3.24% (inactive).
Consider `Cc1c(F)cc2c(=O)c(C(=O)O)cn3c2c1CCC3C` (stereo not given), for which the result was inactive.
`CC(=O)c1cc2ccccc2s1`: the max response is -8.14% (inactive).
The same measure, in the same setting: the figure for `N#CC1(c2ccc(F)cc2)CCC(=O)CC1` is -11.6% (inactive); for `O=C(O)CCC(=O)OC[C@@H](NC(=O)C(Cl)Cl)[C@H](O)c1ccc([N+](=O)[O-])cc1` it is -21.8% (inactive).
In the case of `CC(NC(CCc1ccccc1)C(=O)O)C(=O)N1C(=O)N(C)CC1C(=O)O` (stereo not given), the molecule was classed as inactive.
Take `CN1C(=O)c2ccccc2C1=O`: the max response is -4.39% (inactive).
Take `Cc1c(N)cccc1C(F)(F)F`: the outcome was inactive.
For the molecule `COC(=O)c1ccc(NC(C)=O)cc1OC`, the max response was -0.683% (inactive).
In the case of `CCN1CCCC1CN` (stereo not given), the molecule was called inactive.
Turning to `C=C(C)C(=O)OCC(O)CO` (stereo not given), the max response is -5.25% (inactive).
For `OCCc1ccccc1`, the max response is -1.38% (inactive).

These data come from PubChem BioAssay (NCATS).
